From paper PMC4336329 (PLoS ONE, 2015)
In all, about 310,000 compounds went through this assay and about 14,000 (4.5%) showed an effect of 50% or more. Effects have a minus sign here. Many of the other results were omitted from the sample, so strong results are more common in it than they were.

The molecules below were run against human ether-à-go-go-related gene (hERG) potassium channel (human, UniProt Q12809) (assay: primary screen, population patch clamp on CHO cells stably expressing hERG; higher = less effect of the substance).
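Further: peak tail current of the secondary pulse compared with the same well before compound.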

Chain of human ether-à-go-go-related gene (hERG) potassium channel (Q12809 whole entry, looked up): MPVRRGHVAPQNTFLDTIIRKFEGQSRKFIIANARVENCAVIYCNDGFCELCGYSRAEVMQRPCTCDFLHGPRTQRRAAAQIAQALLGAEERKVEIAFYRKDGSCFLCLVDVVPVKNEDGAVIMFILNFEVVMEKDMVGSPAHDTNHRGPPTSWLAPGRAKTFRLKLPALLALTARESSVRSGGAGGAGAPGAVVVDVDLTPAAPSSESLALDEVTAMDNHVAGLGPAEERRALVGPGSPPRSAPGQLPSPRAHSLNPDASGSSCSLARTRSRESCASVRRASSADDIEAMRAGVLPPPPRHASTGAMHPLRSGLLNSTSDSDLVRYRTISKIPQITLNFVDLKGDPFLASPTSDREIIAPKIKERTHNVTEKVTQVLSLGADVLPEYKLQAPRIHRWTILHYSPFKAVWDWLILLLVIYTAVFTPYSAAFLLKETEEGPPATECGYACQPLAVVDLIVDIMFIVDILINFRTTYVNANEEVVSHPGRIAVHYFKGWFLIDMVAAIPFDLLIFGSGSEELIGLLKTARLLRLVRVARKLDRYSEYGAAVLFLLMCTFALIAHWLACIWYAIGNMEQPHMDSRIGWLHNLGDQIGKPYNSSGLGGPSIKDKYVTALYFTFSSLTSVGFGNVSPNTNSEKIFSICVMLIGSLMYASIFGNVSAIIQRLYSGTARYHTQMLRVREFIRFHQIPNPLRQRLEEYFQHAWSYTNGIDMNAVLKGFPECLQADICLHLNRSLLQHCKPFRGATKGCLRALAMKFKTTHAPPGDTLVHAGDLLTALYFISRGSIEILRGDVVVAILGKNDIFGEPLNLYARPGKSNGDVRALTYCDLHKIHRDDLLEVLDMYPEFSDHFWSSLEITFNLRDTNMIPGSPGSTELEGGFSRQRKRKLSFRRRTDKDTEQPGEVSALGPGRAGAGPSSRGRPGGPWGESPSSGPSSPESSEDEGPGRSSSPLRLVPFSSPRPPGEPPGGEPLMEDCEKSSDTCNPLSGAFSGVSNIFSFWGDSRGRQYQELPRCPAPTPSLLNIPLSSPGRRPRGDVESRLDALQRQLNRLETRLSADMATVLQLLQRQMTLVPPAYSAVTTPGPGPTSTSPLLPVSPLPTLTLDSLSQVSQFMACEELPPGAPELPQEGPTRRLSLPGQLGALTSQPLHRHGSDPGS

Row | SMILES | hERG current change (%, negative = inhibition) at 10uM
1 | O=C(COc1ncnc2ccccc12)Nc1ccc(Cl)c([N+](=O)[O-])c1 | -7.85%
2 | Cc1ncc(CO)c2cc(C(N)=O)c(=Nc3ccccc3)oc12 | -27.7%
3 | CC(=O)c1ccc(Nc2c3c(nc4ccccc24)CCCC3)cc1 | -53.3%
4 | COc1ccc(N2CCN(C(=O)c3ccc(CS(=O)Cc4ccc(C)cc4)o3)CC2)cc1 (stereo not shown) | -18.3%
5 | CC(C)Oc1ccc(C(=O)Nc2ccc(Cl)c(S(=O)(=O)Nc3ccc(Cl)cc3)c2)cc1 | 2.46%
6 | CCCCCN1C=CC(=C2C(=O)c3ccccc3C2=O)C=C1 | -61%
7 | COc1ccccc1N1CCN(CCCCCCOc2ccc(F)cc2)CC1 | -67.2%
8 | CC(=O)N(CCCN1CCOCC1)Cc1ccncc1.Cl | 16.4%
9 | COCCCN(C(C)=O)c1nc(-c2ccc(OC)cc2)cs1 | -16.5%
10 | O=C(NCc1ccon1)c1ccc(OC2CCN(CCc3ccccc3)CC2)cc1 | -66.6%
11 | O=C(COC(=O)c1ccc(NS(=O)(=O)c2cccs2)cc1O)NC1CCCCC1 | 8.92%
12 | CN1CCN(c2ccncc2S(=O)(=O)N2CCCCC2)CC1 | 14.7%
13 | C=CCN(c1ccc(Br)cc1C(=O)OC)S(C)(=O)=O | 0.801%
14 | Cc1ccc(C)c(S(=O)(=O)NCC(c2ccco2)N2CCc3ccccc3C2)c1 (stereo not shown) | -9.3%
15 | CC1=NN(C(=O)Cc2ccc(C)cc2)C(O)(c2cccnc2)C1 (stereo not shown) | 10.1%
16 | COc1ccccc1N1CCN(C(=O)c2sc3ncnc(N4CCN(c5ccccn5)CC4)c3c2C)CC1 | -18.8%
17 | CCCCCCCC(=O)Nc1cc(C(=O)NCc2ccc(C)cc2)ccc1N1CCC2(CC1)CC(c1cccc(Br)c1)=NO2 | 2.8%
18 | COc1ccc(C)cc1NC(=O)c1sc2ncn(CC(=O)N3CCCCC3)c(=O)c2c1C | 9.03%
19 | CCC1(OC(=O)c2ccccc2)CC(C)N(C)CC1C.Cl (stereo not shown) | -7.85%
20 | CCc1cccc(NC(=S)N(CCN(C)C)C(C)c2ccncc2)c1 (stereo not shown) | -44%
21 | CN(c1ccc(C(=O)N/N=C/c2cccc([N+](=O)[O-])c2)cc1)S(=O)(=O)c1ccccc1 | 1.88%
22 | COc1cc2nc(N(CCCN(C)C)C(=O)c3ccc(S(=O)(=O)N(C)C4CCCCC4)cc3)sc2cc1OC.Cl | -51.6%
